High-throughput results (PubChem)
Pf growth 96h – P. falciparum growth inhibition at 96 hour, primary screen for plastid delayed-death inhibitors; 320,000 compounds, 6.9% hits; Potency, µM (highest dose often 28.7 µM), without a hit: top-dose activity change, negative = inhibition, actives largely listed as inhibitors; AID 504834; P. falciparum luciferase reporter growth, 96 h; also: % is scaled to controls: 0 for no effect and ±100 for the full control effect
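Delayed-death screen, second-generation endpoint: infected erythrocytes, 2% hematocrit, 0.05% parasitemia final; 96 hours at 37 C, 5% CO2; luciferase detection reagent; luminescence decrease equals reduced growth.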
NS1 inh – influenza NS1 inhibition; Potency, µM (doses to about 46.1 µM), without a hit: at the highest dose activity, positive = more growth; 270,000 compounds, 0.4% hits; calls by dose curve; also: actives are rising curves; nearly all actives have a fitted effect of over 50% in size
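A cell-based growth assay was used: compounds that relieve NS1-induced slow growth of budding yeast raise OD600. Assay medium was yeast nitrogen base with ammonium sulphate and -URA supplement, pH 6.0, with 2% galactose.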
Pf growth 48h – P. falciparum growth inhibition at 48 hours (one generation); Potency, µM (top dose mostly 28.7 µM), inactives show at the highest dose activity change, negative = inhibition, hits mostly inhibitors; 310,000 compounds, 5.9% hits; P. falciparum luciferase growth in erythrocytes, 48 h; also: % is scaled to controls: 0 for no effect and ±100 for the full control effect
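A one-generation exposure of luciferase-tagged malaria parasites in RPMI 1640/Albumax erythrocyte culture, 37 C and 5% CO2. Inhibition is inferred from decreased luminescence after adding detection reagent.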
SARS PLpro yeast – inhibitors of SARS-CoV papain-like protease in yeast; S. cerevisiae expressing SARS-CoV PLpro, growth rescue; Potency, µM (titrated, usually from 32.9 µM), for the others: at the highest dose activity, positive = growth rescue, hits mostly activators; 330,000 compounds, 0.19% hits; AID 485353; calls by dose curve; also: 0% is about no effect; nearly all actives have a fitted effect of over 55% in size
RE007 growth inh – less growth of the S. pombe RE007 Vpr strain; S. pombe RE007 Vpr strain, BacTiter-Glo ATP luminescence, 24 h; Potency, µM (doses to about 92.2 µM), for inactives: top-dose activity change, negative = less growth, usual class: inhibitors; 360,000 compounds, 0.21% hits; active = well fitted falling curve with a large enough effect; inconclusive = small, poorly fitted or top-dose-only effect; inactive = no such curve, though single readings can be large or run the other way; also: % is scaled to controls: 0 for no effect and ±100 for the full control effect; nearly all actives have a fitted effect of over 50% in size
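Fission yeast strain RE007, carrying one chromosomally integrated HIV-1 vpr copy, was seeded at OD 0.01 in PMG+AL medium with 23 nL pinned compound. After 24 h at 30 °C and 99% humidity, viability was read by BacTiter-Glo luminescence.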
* marks the source's active call; other numbers are inactive results; ? = inconclusive; · = not tested or not shown; [ ] = dose if it differs, or a comment. Only some compounds are listed: those with a hit (about 9.5% of all), similar ones and a draw of the others. Unless noted, calls follow the shape of the dose curve; as a rule, active = well fitted inhibition curve with a large enough effect; inconclusive = small, poorly fitted or top-dose-only effect, or another doubt; inactive = no such curve, though single readings can be large or run the other way. Potency is read from the fitted curve at half-maximal effect.

SMILES | Pf growth 96h | NS1 inh | Pf growth 48h | SARS PLpro yeast | RE007 growth inh
CC[C@@H](C)C(N)C(=O)O (stereo partly specified) | -11.5% | · | 5.9% | · | ·
O=c1c(Cc2ccc(Cl)cc2Cl)c(O)ccn1CCCN1CCOCC1 | 10.1% | 5.0% | -11.5% | 0.9% | 5.3%
COC(=O)c1cc(S(=O)(=O)NCc2ccc(Br)cc2)c[nH]1 | -1.1% | 3.9% | 8.7% | 20.9% | 2.1%
CN1CCn2cnc(C(=O)Nc3ccc(CNC(=O)OC(C)(C)C)cc3)c2C1=O | · | · | · | · | -19.7%
COc1ccc(-c2cn(Cc3ccc(C(=O)NCc4ccc(C)cc4)cc3)c(C(C)N)n2)cc1 (stereo unspecified) | ? | · | 11.7µM* | 0.4% | 3.6%
COc1cc(/C=C/C(=O)NC(=O)c2ccccc2O)ccc1OC(C)=O | 9.28µM* | 9.6% | -19.8% | -21.6% | -26.1%
O=S(=O)(NCC(c1ccc2c(c1)OCO2)N1CCOCC1)c1ccccc1 (stereo unspecified) | -0.5% | · | 2.0% | 3.8% | 2.7%
Cc1ccc(NS(=O)(=O)c2cccc(C(=O)NCC(c3ccco3)N3CCCC3)c2)cc1 (stereo unspecified) | ? | · | 13.1µM* | 2.0% | 2.6%
C=CCn1c(C)cc(-c2csc(NC(=O)C3=COCCO3)n2)c1C | ? | · | 5.22µM* | -1.6% | -15.3%
CCC1Nc2ncnc(N3CCOCC3)c2N(Cc2ccc(Cl)cc2)C1=O (stereo unspecified) | · | · | · | -2.7% | 2.5%
COC(=O)c1sccc1NC(=S)N1CCN(c2cc(C)ccc2C)CC1 | -23.9% | -11.0% | 10.4µM* | -84.5% | 4.6%
COc1ccc(C(=O)NCCOc2ccccc2Cl)c(OC)c1OC | 6.6% | -9.6% | 100.5% | 2.4% | 1.9%
O=C(O)Cc1ccc(NC(=O)Nc2ccc3c(c2)OCO3)cc1 | 120.3% | 4.2% | 41.2% | 8.7% | -4.6%
CCn1c(C)c(C(=O)O)c2cc(OC)c3ccccc3c21 | 44.9% | 2.5% | 20.0% | -1.2% | 2.7%
COc1ccc(C2=NN(C(=O)c3ccccc3)C(c3ccc(OC)c(OC)c3)C2)c(O)c1 (stereo unspecified) | 10.4µM* | 2.3% | 10.4µM* | 1.2% | 6.7%
COc1ccccc1NC(=O)/C(C#N)=C/c1ccc(OCCN2CCOCC2)c(OC)c1 | 2.8% | 8.8% | 7.7% | -5.0% | 1.5%
CSc1ncnc2c1ncn2CCCNCC(c1ccccc1)c1ccccc1 | · | · | · | · | -25.5%
CC(=O)Nc1ccc(C(=O)COC(=O)C2CC2C)c(F)c1 (stereo unspecified) | 31.2% | · | -23.3% | 0.6% | -10.4%
Nc1ncnc2c1ncn2[C@@H]1O[C@H](CNC(=O)[C@@H](N)Cc2ccccc2)[C@@H](O)[C@H]1O | · | · | · | -7.5% | -12.3%
Cc1cccc(C)c1NC(=O)CSc1nnc(-c2ccco2)n1N | ? | 8.6% | -0.9% | 2.9% | -3.5%[3.69 µM]
CCN1C(=O)[C@@H]2[C@@H](c3ccc(-c4ccc(OC)cc4)cc3)N3CCC[C@@]3(C(=O)OC)[C@@H]2C1=O | 11.7µM* | · | 9.28µM* | 0.9% | 17.8%
COc1ccc(CNC(=O)CN2C(=O)NC(Cc3ccccc3)(c3ccccc3)C2=O)cc1OC (stereo unspecified) | 14.7µM* | · | ? | 2.2% | -1.9%
c1ccc(CCN2CCOCC2)nc1 | · | -2.8% | · | · | ·
COc1ccc(CN(C)CC2CCCN(CCc3ccccc3C)C2)cc1O (stereo unspecified) | ? | 5.9% | 5.86µM* | -10.2% | 14.0%
CCC(=O)N(CCC(Cc1ccccc1)c1ccc2c(c1)OCO2)Cc1ccccc1F (stereo unspecified) | 11.7µM* | -35.0% | ? | -6.3% | 18.3%
SMILES | Pf growth 96h | NS1 inh | Pf growth 48h | SARS PLpro yeast | RE007 growth inh
Cc1cc2oc(=O)cc(-c3cc4ccccc4o3)c2cc1O | 2.62µM* | -15.6% | 7.38µM* | 8.2% | -18.4%
O=C(Nc1cc(S(=O)(=O)N2CCCCC2)ccc1N1CCOCC1)c1cc(=O)[nH]c2ccccc12 | 8.28µM* | 2.6% | ? | 2.5% | -3.9%
Cc1ccc(C)n1NC(=O)c1ccccc1O | 9.28µM* | ? | ? | -3.2% | 7.6%
Cc1ccc(C)c(-n2c(N)c(C(N)=O)sc2=S)c1 | 15.7% | 1.6% | 0.0% | -9.9% | 3.7%
Cc1cc(=O)[nH]c(N2CCCNCC2)n1 | -32.1% | 0.8% | 11.7µM* | 0.5% | 0.3%
Cc1ccc(NC(=S)Nc2ccc(OC(F)F)c(Cl)c2)cc1Cl | ? | -36.6% | ? | -26.7% | ·
Cc1cc(C)c(NC(=O)CS(=O)CC(=O)Nc2ccc(F)cc2F)c(C)c1 (stereo unspecified) | 4.1% | -1.3% | 2.9% | -0.8% | 2.3%
Cc1ccc(NC(=O)C2CC2c2ccccc2)c([N+](=O)[O-])c1 (stereo unspecified) | ? | -1.4% | 32.6% | -0.1% | 11.9%
COC(=O)C1=C(NC(=O)c2cccs2)CCS1 | 9.28µM* | -24.0% | ? | 3.2% | ·
COc1ccccc1CCC(=O)N(Cc1ccccc1)c1c(N)n(Cc2ccccc2)c(=O)[nH]c1=O | 8.28µM* | 0.4% | ? | -8.7% | 11.8%
CC1Cc2ccccc2N1CC(=O)c1c(N)n(Cc2ccccc2)c(=O)n(C)c1=O (stereo unspecified) | 9.28µM* | ? | 8.28µM* | 19.1% | -4.1%
O=C(OCc1cn([C@@H]2C[C@H](c3ccccc3)N(C(=O)C3CCCCC3)C[C@H]2O)nn1)c1ccccc1 | · | · | · | · | -1.4%
CC(C)Cn1c(N)c(C(=O)CSc2nnc(-c3ccco3)n2C)c(=O)n(C)c1=O | 1.31µM* | · | 5.22µM* | -0.3% | -3.9%
O=C(N/N=C\c1cccc(Cl)c1)c1ccc(Cn2cc(Br)c([N+](=O)[O-])n2)o1 | ? | ? | ? | ? | -12.8%
CC12CCC(c3c(C(=O)N4CCOCC4)nn(-c4ccccc4)c31)C2(C)C (stereo unspecified) | 1.31µM* | · | ? | 1.9% | -10.8%
COC(=O)c1ccc(C2Nc3ccc(/C(C)=N/NC(=O)C(OC)c4ccccc4)cc3C3C=CCC32)cc1 (stereo unspecified) | 4.15µM* | ? | ? | 2.0% | 10.5%
CC(C)(C)C(=O)NC(=S)NCc1ccccc1 | 9.28µM* | 15.1% | -30.7% | -12.1% | -16.2%
CS(=O)(=O)N(CC(=O)N1CCCCCC1)c1cccc(F)c1 | ? | 16.2% | 18.2% | 2.0% | 0.8%
C/C(=N\NS(=O)(=O)c1ccc(Cl)cc1)c1ccc(O)cc1 | 25.4% | -8.4% | -0.2% | -10.0% | 5.3%
O=C(CCNS(=O)(=O)c1ccc2[nH]c(=O)oc2c1)NCc1ccc(F)cc1 | 20.3% | 6.8% | 14.6% | 3.9% | -9.4%
Cc1cccc(COCCN2CCN(S(=O)(=O)c3ccccc3)CCC2=O)c1 | 14.7µM* | 2.4% | -7.8% | 2.1% | -15.1%
CSc1nc(N2CCOCC2)c2c(c1C#N)CC(C)(C)OC2 | · | -3.2% | 7.0% | 10.1% | 23.0%
COc1ccc(CNC(=O)CCCC2=NS(=O)(=O)c3ccccc3N2)cc1 | 10.4µM* | 1.2% | 13.4% | 3.1% | 9.2%
O=C(CCCN1Cc2ccccc2C1)c1ccc(F)cc1 | 5.22µM* | -4.8% | 19.9% | -4.6% | 11.1%
